A selection: hits, their analogues and other compounds. The true share with any hit is near 10%.
Lamin A splicing = qHTS Assay for Modulators of Lamin A Splicing. Potency, µM (top dose mostly 46.1 µM), hits mostly inhibitors. HeLa LMNA splicing GFP/RFP minigene ratio, 48 h. 200,000 compounds, 0.01% hits; active = well fitted inhibition curve with a large enough effect in the signal ratio, with a control signal flat, not every such curve was filed as active; inconclusive = small, poorly fitted or top-dose-only effect, or effect the other way, or a change in a side signal; the % refers to the signal ratio
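S3 HeLa stable clones carrying a lamin A-EGFP splicing minigene plus DsRed2 were seeded at 600 cells/well in Opti-MEM with 2% FBS, pin-dosed and incubated 48 h at 37°C. Acumen cytometry (488 nm) gave the GFP/RFP total-intensity ratio.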
HPGD inh = qHTS Assay for Inhibitors of HPGD (15-Hydroxyprostaglandin Dehydrogenase). 15-hydroxyprostaglandin dehydrogenase [NAD(+)] (Homo sapiens), P15428. 150,000 compounds, 4.3% hits. purified HPGD, NADH fluorescence kinetic, PGE2 substrate. Potency, µM, most hits filed as inhibitors
Target sequence (P15428 whole entry, looked up): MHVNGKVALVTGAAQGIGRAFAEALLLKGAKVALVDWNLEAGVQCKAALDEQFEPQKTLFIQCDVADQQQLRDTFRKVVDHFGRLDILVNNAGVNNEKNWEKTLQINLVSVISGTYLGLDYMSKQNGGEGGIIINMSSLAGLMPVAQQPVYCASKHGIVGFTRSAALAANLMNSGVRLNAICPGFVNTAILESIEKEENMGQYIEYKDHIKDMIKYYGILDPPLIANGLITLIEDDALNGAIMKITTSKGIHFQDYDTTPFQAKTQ
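20 nM HPGD preincubated 15 min at room temperature with compound in 50 mM Tris-HCl pH 8, 0.01% Tween 20. Started with 1 mM NAD+ and 30 uM prostaglandin E2; NADH fluorescence (360/450 nm) read 5 times over 30-s intervals, last minus first.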
Luc counter = Counterscreen for Luciferase (Kinase-Glo TM) Inhibition | Luciferin 4-monooxygenase (Photuris pensylvanica), Q27757 | Kinase-Glo luciferase, ATP luminescence, 8 min | Potency, µM (series often up to 38.3 µM), most hits filed as inhibitors | 200,000 compounds, 0.28% hits; active = well fitted inhibition curve with a large enough effect; inconclusive = small, poorly fitted or top-dose-only effect; note: nearly all actives have a fitted effect of over 60% in size
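Compounds were added to a substrate mix at pH 7.2 (50 mM imidazole, 10 uM ATP, within the enzyme's linear range), followed by Kinase-Glo detection reagent; luminescence was measured after 8 minutes at ambient temperature.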
ALDH1A1 inh = qHTS Assay for Inhibitors of Aldehyde Dehydrogenase 1 (ALDH1A1); Aldehyde dehydrogenase 1A1 (Homo sapiens), P00352; Purified ALDH1A1, NADH fluorescence, propionaldehyde substrate; Potency, µM (highest dose often 75.3 µM), most hits filed as inhibitors; 220,000 compounds, 7.3% hits; AID 1030, 2008
PNC inhibitor = High Content Assay for Compounds that inhibit the Assembly of the Perinucleolar Compartment; AID 2417, 2010; PC3M PTB-GFP, PNC prevalence imaging, 16 h; stronger effect = lower value; 140,000 compounds, 3.1% hits; activity change (PNC), negative = inhibition, % at 10 µM;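 active = readout at or below -70, meaning at least 70% loss of cells showing the perinucleolar compartment, a nuclear body marking cancer cells; inconclusive = readout between -30 and a set limit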
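Compounds are pinned in duplicate onto adhered PC3M cells stably expressing GFP-tagged PTB and incubated 16 h at 37 C. Cells are then fixed, nuclei stained with Hoechst, and PNC-positive cells counted.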
Numbers stand for hits; – = inactive; ? = inconclusive; · = no result given; [ ] = another dose, or the depositor's remark. Unless noted, calls come from the whole dose curve; as a rule, active = well fitted inhibition curve with a large enough effect (not every such curve was filed as active); inconclusive = small, poorly fitted or top-dose-only effect, or another doubt; inactive = no such curve, though single readings can be large or run the other way.

SMILES | Lamin A splicing | HPGD inh | Luc counter | ALDH1A1 inh | PNC inhibitor
O=C(O)CCCc1nc2ccccc2s1 | – | – | – | – | –
CCc1ccc2[nH]c(=O)c(C(c3nnnn3CC3CCCO3)N3CCCc4ccccc43)cc2c1 (stereo not given) | – | – | – | 7.94µM | ?
Cc1ccc(C(=O)O/N=C(\c2ccccc2)c2cccnc2)cc1 | – | – | – | ? | –
CN(c1ccc(C(=O)NCCSCc2ccco2)cc1)S(C)(=O)=O | – | ? | – | 2.51µM | ?
CCOC(=O)CNC(c1ccccc1)c1cc(Br)ccc1NC(=O)CCN1CCOCC1 (stereo not given) | ? | 31.6µM | – | ? | –
Cc1cc2cc(CN(C(=O)C3CC3)C3CCCC3)c3nnnn3c2cc1C | – | – | – | 0.2µM | ?
CN(CCOC(=O)/C=C/c1ccco1)Cc1ccccc1 | – | · | – | 22µM | ·
CN(C)C1CCN(C(=O)c2ccc(-n3c(=O)c(=O)[nH]c4ccccc43)cc2)C1 (stereo not given) | · | – | – | – | ·
CCOc1ccccc1NC(=S)NC(=O)CCCOc1ccc(Cl)cc1Cl | ? | – | – | 11.2µM | –
O=S(=O)(c1ccc(N2CCCCCC2)nc1)N1CCCC1 | · | · | – | – | ·
COc1cccc2cc(/C(=N/O)c3ccccc3)oc12 | · | · | – | – | ·
CC(=O)C1C(c2ccc(OC(F)F)cc2)NC(=O)NC1(O)C(F)(F)F (stereo not given) | – | – | – | – | –
C=CCn1c(C)cc(C(=O)COC(=O)c2ccc3c(c2)NC(=O)CS3)c1C | – | 22µM | – | ? | -81
CCOC(=O)c1c(C)[nH]c(C)c1C(=O)CN1C(=O)NC2(CCC(C)CC2)C1=O (stereo not given) | – | – | – | – | ?
CCCCC(=O)NC(NC(=S)N1CCOCC1)C(Cl)(Cl)Cl (stereo not given) | – | – | – | 11.2µM | ?
Cc1ccc(CNC(=O)Cn2c(=O)cc(C(F)(F)F)c3c(C)nn(C)c32)cc1 | – | · | · | · | ·
CCCc1nn2c(=O)cc(COC(=O)c3ccccc3NC(=O)C3CCCCC3)nc2s1 | – | · | · | · | ·
COc1cc(-c2nnc(SCc3cc(=O)oc4cc(O)c(O)cc34)o2)cc(OC)c1OC | ? | 7.94µM | – | ? | –
Cc1cc(Cl)ccc1NC(=O)CSc1nnc(Cc2cccs2)n1Cc1ccco1 | – | – | – | ? | ?
Cc1onc(-c2ccccc2Cl)c1C(=O)Oc1cc(F)cc(F)c1 | – | · | · | · | ·
CO[C@@H]1/C=C\O[C@]2(C)Oc3c(C)c(O)c4c(O)c(c(CN5CCN(C)CC5)c(O)c4c3C2=O)NC(=O)/C(C)=C\C=C[C@@H](C)[C@@H](O)[C@H](C)[C@@H](O)C(C)[C@H](OC(C)=O)[C@@H]1C (stereo not given in full) | · | – | –[7.66 µM] | –[13.5 µM] | ·
N#Cc1cnn(-c2nc(SCc3ccccc3)nc3sc4c(c23)CCCC4)c1N | – | – | – | 8.9µM | –
Cc1ccc(-c2nc3ccccc3[nH]2)cc1NC(=S)NC(=O)c1ccccc1Br | –[0.0737 µM] | – | – | 28µM | –
O=C(c1ccncc1)N1CCC2(CCCN(c3cccc(-c4ccccc4)c3)C2)CC1 | · | – | – | – | ·
CCC(C(=O)Nc1ccsc1C(=O)OC)c1ccccc1 (stereo not given) | · | · | – | 11µM | ·
SMILES | Lamin A splicing | HPGD inh | Luc counter | ALDH1A1 inh | PNC inhibitor
Cc1ccc(NCc2nnc(SCC(=O)Nc3ncc(C)s3)n2CC2CCCO2)c(C)c1 (stereo not given) | ? | – | – | 4.5µM | –
Cc1cc(NS(=O)(=O)c2ccc(NC(=O)c3cc(-c4cccnc4)nc4ccc(Cl)cc34)cc2)no1 | – | 14.1µM | – | – | –
N#C/C(=C(/O)COc1ccc(Br)cc1)c1nnc2n1CCCCC2 | – | · | – | – | ·
N[C@@H](C(=O)O)c1ccc(C(=O)O)cc1 | · | – | – | – | ·
Cc1ccc(S(=O)(=O)N2CCCC(C(=O)N(Cc3cccs3)C3CC3)C2)cc1 (stereo not given) | ? | – | – | 7.08µM | ?
CCc1ccc(CNC(=O)c2cnc3c(C)cccn3c2=O)cc1 | – | · | · | · | ·
O=C(Nc1cccc(-n2cnnn2)c1)c1ccco1 | – | – | – | 39.8µM | –
C=C[C@@]1(C)CC[C@H](O)[C@H]2C(=O)CCC[C@@H]21 | · | – | – | – | ·
C=C(C)C(=O)/C=C/CCC/C=C/C(=O)OCC | · | – | – | 25µM | ·
CC(=O)c1cccc(NC(=O)c2ccco2)c1 | ? | – | – | – | –
O=[N+]([O-])c1ccc(N2CCN(S(=O)(=O)c3ccccc3)CC2)cc1NCc1cccnc1 | – | – | – | – | ?
Cc1ccc(C)c(NC(=S)NNC(=O)c2csc(C(C)C)c2)c1 | ? | – | – | 13µM | -119
O=C(/C=C/c1ccccc1)N/C(=C/c1ccccc1)C(=O)N1CCCCC1 | – | · | · | 14µM | –
CCCCn1c(SCC(=O)N2c3ccccc3Sc3ccccc32)nc2c1c(=O)n(C)c(=O)n2C | – | – | – | ? | –
CC1=C/C(=C\c2ccc(Br)o2)C(=O)O1 | – | – | – | – | ?
CCCCc1nn(-c2cc(Cl)ccc2OC)c2c1C(=O)CC(C)(C)C2 | – | – | – | – | ?
COc1cc2c(cc1O)[C@@H](c1cc(O)c(O)c(OC)c1)[C@@](O)(C(=O)O)[C@@H](CO)[C@@H]2O | · | – | –[7.66 µM] | –[13.5 µM] | ·
Cc1cccc(NC(=O)CN2C(=O)N/C(=C/c3ccc(C)o3)C2=O)c1 | – | – | – | 10µM | –
CN(C)S(=O)(=O)c1cccc(-c2nn(-c3ccccc3)cc2/C=C2\SC(=S)NC2=O)c1 | ? | 16µM | – | – | –
COC(=O)c1c(N)sc(C(=O)N2CCOCC2)c1C | – | – | – | ? | ?
COCc1cc(C)nc(SCC(=O)N2CCC(C)CC2)c1C#N | – | – | – | 7.94µM | –
COC(=O)C1OC(=O)C2O[C@@]23[C@]2(C)C(OC(C)=O)CC4C(C)(C)C(=O)CC[C@]4(C)C2CC[C@@]13C (stereo not given in full) | · | – | – | – | ·
Cc1nc(-c2ccccc2)sc1C(=O)/C=C/c1ccc(Cl)cc1 | ? | – | – | 3.2µM | –
CN(C)c1ccc(C2N([C@H](C#N)c3ccc(N(C)C)cc3)CCCN2[C@@H](C#N)c2ccc(N(C)C)cc2)cc1 (stereo not given in full) | · | – | –[7.66 µM] | 1µM | ·
CCOC(=O)c1c(N)sc(C(=O)OC)c1C | · | · | – | ? | ·
O=C(c1cccnc1)c1cccnc1 | ? | – | – | – | -124

High-throughput results: PubChem BioAssay, National Center for Advancing Translational Sciences (NCATS)
